Screening data deposited in PubChem BioAssay by National Center for Advancing Translational Sciences (NCATS).
ALDH1A1 inh-1 = ALDH1A1 (human) enzyme inhibition; Potency, µM (doses to about 75.3 µM), usual class: inhibitors; Purified ALDH1A1, NADH fluorescence, propionaldehyde substrate; 7.3% of 220,000 active; P00352; active = well fitted inhibition curve with a large enough effect, not every such curve was filed as active; inconclusive = small, poorly fitted or top-dose-only effect, or another doubt; inactive = no such curve, though single readings can be large or run the other way
RGS12 GoLoco inh = blocks human Gai1 binding to RGS12 GoLoco peptide, red readout; Gai1:RGS12 GoLoco peptide FP, rhodamine, 10 min; Potency, µM (highest dose often 61.6 µM), actives largely listed as inhibitors; 0.44% of 230,000 active; P63096; AID 880; active = well fitted inhibition curve with a large enough effect, not every such curve was filed as active; inactive = no such curve, though single readings can be large or run the other way; also: nearly all actives have a fitted effect of over 30% in size
HPGD block = inhibitors of human 15-hydroxyprostaglandin dehydrogenase (HPGD). P15428. purified HPGD, NADH fluorescence kinetic, PGE2 substrate. Potency, µM, most hits filed as inhibitors. 4.3% of 150,000 active; active = well fitted inhibition curve with a large enough effect, not every such curve was filed as active; inconclusive = small, poorly fitted or top-dose-only effect, or another doubt; inactive = no such curve, though single readings can be large or run the other way
Target sequence (P15428 whole entry, looked up): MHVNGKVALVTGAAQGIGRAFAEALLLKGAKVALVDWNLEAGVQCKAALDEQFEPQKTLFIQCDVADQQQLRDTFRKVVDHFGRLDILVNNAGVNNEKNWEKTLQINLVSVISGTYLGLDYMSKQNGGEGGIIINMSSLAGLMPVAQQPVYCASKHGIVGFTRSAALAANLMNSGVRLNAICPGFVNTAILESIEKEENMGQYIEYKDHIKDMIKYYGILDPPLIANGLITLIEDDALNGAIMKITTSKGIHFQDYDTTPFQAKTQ
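NADH formation kinetics: reaction with 30 uM PGE2 and 1 mM NAD+ (final), 20 nM enzyme, Tris-HCl pH 8 with Tween 20, after 15 min compound preincubation at room temperature. Fluorescence change, last versus first of five reads.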
HttQ103 aggreg = inhibitors of mutant huntingtin aggregate formation in PC12 cells; Potency, µM (series often up to 46.1 µM), hits mostly inhibitors; 1.1% of 220,000 active; PC12 HttQ103-GFP aggregates, Acumen cytometry, 40 h; also: nearly all actives have a fitted effect of over 60% in size
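Compounds (qHTS titration) were added to PC12 cells expressing an ecdysone-driven HTT exon 1 Q103–GFP fusion after induction with 100 nM tebufenozide. Aggregate formation was measured as GFP objects in cell lysates.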
HTT ATP protect = protects HTT-Q103 PC12 cells, measured by ATP. PC12 HTT-Q103 induced, cytoprotection, ATP luminescence, 40 h. Potency, µM (titrated, usually from 56.4 µM), actives largely listed as activators. 0.14% of 230,000 active. AID 1471; also: nearly all actives have a fitted effect of over 45% in size
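Quantitative HTS on tebufenozide-induced (100 nM) PC12 cells expressing HTTQ103 exon 1–GFP; compounds tested as a concentration series; survival measured via cellular ATP.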
PNC inhibitor = inhibitors of perinucleolar compartment assembly | PC3M PTB-GFP, PNC prevalence imaging, 16 h; hits give low values | AID 2417 | 3.1% of 140,000 active | activity change (PNC), negative = inhibition, % at 10 µM;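 active = readout at or below -70, meaning at least 70% loss of cells showing the perinucleolar compartment, a nuclear body marking cancer cells; inconclusive = readout between -30 and a set limit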
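PC3M cells stably expressing PTB-GFP, 750–1000 cells/well, treated 16 h at 37 °C with compound (23 nl of library stock), in duplicate. After paraformaldehyde fixation and Hoechst stain, imaged at 20x; PNC prevalence scored by image analysis.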
HPGD inh cf = human HPGD enzyme inhibition, confirmation; shares compounds with HPGD block; 90% of 90 active; Potency, µM (titrated, usually from 57.1 µM), hits mostly inhibitors; recombinant HPGD, NADH fluorescence, PGE2 substrate; calls by dose curve
ALDH1A1 inh-2 = Confirms inhibition of human ALDH1A1 with counterscreen | shares compounds with ALDH1A1 inh-1 | 90% of 90 active | Potency, µM (top dose mostly 57.1 µM), usual class: inhibitors | purified ALDH1A1, NADH fluorescence, propionaldehyde/NAD+; calls by dose curve
Each line names hits and unclear results; the compound was inactive in the other large screens (follow-up assays come after a bar, where shown). Only some compounds are listed: those with a hit (about 11% of all), similar ones and a draw of the others. Unless noted, calls follow the shape of the dose curve; as a rule, active = well fitted curve in the direction sought with a large enough effect; inconclusive = small, poorly fitted or top-dose-only effect, or another doubt; inactive = no such curve, though single readings can be large; an effect the other way counts as inactive or inconclusive.

CC(=O)Nc1ccccc1OP1(=O)COc2ccccc2OC1	PNC inhibitor inconclusive | HPGD inh cf inactive
COc1ccc2c(c1)CCC1C2CC[C@@]2(C)C1CC[C@@H]2NCCCCCCN1C(=O)C=CC1=O (some centres undefined)	ALDH1A1 inh-1 0.5µM (no result: HttQ103 aggreg, HTT ATP protect, PNC inhibitor) | ALDH1A1 inh-2 5µM
c1ccc2sc(C3(NCC4CC4)CCCCC3)cc2c1	none (no result: HPGD block, HttQ103 aggreg, PNC inhibitor)
CC(=O)C1=C(O)[C@@H]2[C@@H]3c4c[nH]c5cccc(c45)C[C@@H]3C(C)(C)N2C1=O	ALDH1A1 inh-1 inconclusive (no result: HttQ103 aggreg, PNC inhibitor)
Oc1ccc2c3c1O[C@H]1c4[nH]c5c(c4C[C@@]4(O)[C@@H](C2)N(CC2CC2)CC[C@]314)C[C@]1(O)[C@H]2Cc3ccc(O)c4c3[C@@]1(CCN2CC1CC1)[C@@H]5O4	none (no result: HttQ103 aggreg, PNC inhibitor)
CC/C=C\C/C=C\C/C=C\C/C=C\C/C=C\CCCC(=O)NCCc1ccc(O)c(O)c1	none (no result: HttQ103 aggreg, PNC inhibitor)
Cc1ccc(-c2nc(N3CCOCC3)s[n+]2-c2ccccc2)cc1	ALDH1A1 inh-1 2.5µM, HPGD block 0.16µM (no result: HTT ATP protect) | HPGD inh cf 3.2µM
CNC(=O)[C@@H]1C[C@H]1[C@@H](NP(=O)(c1ccccc1)c1ccccc1)c1ccccc1	none (no result: HttQ103 aggreg, PNC inhibitor)
